# In the supplement of paper PMC4466140:
# Assays:
# Experiment in all cases: SPOT peptide array binding signal intensity (averaged, normalized) (arbitrary units (background-subtracted, floor 0; scale differs between SH3 domains)); higher = stronger binding of the SH3 domain to the peptide
# [1] = biological target: AgAbp1
# How it was run: (§1)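 GST-fused SH3 domains from four yeast species were expressed in E. coli BL21(DE3), purified on glutathione Sepharose and incubated at 10 μg/ml overnight at 4°C in TBS-based blocking buffer on cellulose membranes carrying synthetic 15-mer peptides, with cysteines replaced by serines. Bound protein was detected with anti-GST antibody, an HRP anti-mouse secondary and luminol, then imaged and quantified with Genespotter. Binding signal is the normalized, background-subtracted spot intensity averaged over replicates, in arbitrary units that differ between domains.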
# [2] = biological target: AgBbc1
# How it was run: as §1
# [3] = biological target: AgBem1-D1
# How it was run: as §1
# [4] = biological target: AgBzz1-D1
# How it was run: as §1
# [5] = biological target: AgBzz1-D2
# How it was run: as §1
# [6] = biological target: AgCyk3
# How it was run: as §1
# [7] = biological target: AgFus1
# How it was run: as §1
# [8] = biological target: AgHof1
# How it was run: as §1
# [9] = biological target: AgHse1
# How it was run: as §1
# [10] = biological target: AgLsb1
# How it was run: as §1
# [11] = biological target: AgLsb4
# How it was run: as §1
# [12] = biological target: AgMyo5
# How it was run: as §1
# [13] = biological target: AgNbp2
# How it was run: as §1
# [14] = biological target: AgRvs167
# How it was run: as §1
# [15] = biological target: AgSho1
# How it was run: as §1
# [16] = biological target: AgSla1-D1-D2
# How it was run: as §1
# [17] = biological target: AgSla1-D3
# How it was run: as §1
# [18] = biological target: CaAbp1-D1
# How it was run: as §1
# [19] = biological target: CaAbp1-D2
# How it was run: as §1
# [20] = biological target: CaBbc1
# How it was run: as §1
# [21] = biological target: CaBem1-D1
# How it was run: as §1
# [22] = biological target: CaBzz1-D1
# How it was run: as §1
# [23] = biological target: CaBzz1-D2
# How it was run: as §1
# [24] = biological target: CaCyk3
# How it was run: as §1
# [25] = biological target: CaFus1
# How it was run: as §1
# [26] = biological target: CaHof1
# How it was run: as §1
# [27] = biological target: CaHse1
# How it was run: as §1
# [28] = biological target: CaLsb1
# How it was run: as §1
# [29] = biological target: CaLsb4
# How it was run: as §1
# [30] = biological target: CaMyo5
# How it was run: as §1
# [31] = biological target: CaNbp2
# How it was run: as §1
# [32] = biological target: CaRvs167
# How it was run: as §1
# [33] = biological target: CaRvs167-3
# How it was run: as §1
# [34] = biological target: CaSho1
# How it was run: as §1
# [35] = biological target: CaSla1-D1-D2
# How it was run: as §1
# [36] = biological target: CaSla1-D3
# How it was run: as §1
# [37] = biological target: ScAbp1
# How it was run: as §1
# [38] = biological target: ScBbc1
# How it was run: as §1
# [39] = biological target: ScBem1-D1
# How it was run: as §1
# [40] = biological target: ScBzz1-D1
# How it was run: as §1
# [41] = biological target: ScBzz1-D2
# How it was run: as §1
# [42] = biological target: ScCyk3
# How it was run: as §1
# [43] = biological target: ScFus1
# How it was run: as §1
# [44] = biological target: ScHof1
# How it was run: as §1
# [45] = biological target: ScHse1
# How it was run: as §1
# [46] = biological target: ScLsb1
# How it was run: as §1
# [47] = biological target: ScLsb2
# How it was run: as §1
# [48] = biological target: ScLsb3
# How it was run: as §1
# [49] = biological target: ScLsb4
# How it was run: as §1
# [50] = biological target: ScMyo3
# How it was run: as §1
# [51] = biological target: ScMyo5
# How it was run: as §1
# [52] = biological target: ScNbp2
# How it was run: as §1
# [53] = biological target: ScPex13
# How it was run: as §1
# [54] = biological target: ScRvs167
# How it was run: as §1
# [55] = biological target: ScSho1
# How it was run: as §1
# [56] = biological target: ScSla1-D1-D2
# How it was run: as §1
# [57] = biological target: ScSla1-D3
# How it was run: as §1
# [58] = biological target: SpAbp1-D1
# How it was run: as §1
# [59] = biological target: SpBbc1
# How it was run: as §1
# [60] = biological target: SpBzz1-D1
# How it was run: as §1
# [61] = biological target: SpBzz1-D2
# How it was run: as §1
# [62] = biological target: SpCyk3
# How it was run: as §1
# [63] = biological target: SpHof1
# How it was run: as §1
# [64] = biological target: SpHof1-2
# How it was run: as §1
# [65] = biological target: SpHof1-3
# How it was run: as §1
# [66] = biological target: SpHse1
# How it was run: as §1
# [67] = biological target: SpLsb1
# How it was run: as §1
# [68] = biological target: SpLsb4
# How it was run: as §1
# [69] = biological target: SpMyo1
# How it was run: as §1
# [70] = biological target: SpNbp2
# How it was run: as §1
# [71] = biological target: SpPex13
# How it was run: as §1
# [72] = biological target: SpRvs167
# How it was run: as §1
# [73] = biological target: SpSla1-D1-D2
# How it was run: as §1
# [74] = biological target: SpSla1-D3
# How it was run: as §1
binder,measurement,setting,value
VQQDSLPKLPFRSWG,SPOT peptide array binding signal intensity,[1],9.5
same,SPOT peptide array binding signal intensity,[2],38.2
same,SPOT peptide array binding signal intensity,[3],3.5
same,SPOT peptide array binding signal intensity,[4],68.5
same,SPOT peptide array binding signal intensity,[5],5.5
same,SPOT peptide array binding signal intensity,[6],29
same,SPOT peptide array binding signal intensity,[7],≤ 0
same,SPOT peptide array binding signal intensity,[8],368
same,SPOT peptide array binding signal intensity,[9],1
same,SPOT peptide array binding signal intensity,[10],295
same,SPOT peptide array binding signal intensity,[11],3220
same,SPOT peptide array binding signal intensity,[12],≤ 0
same,SPOT peptide array binding signal intensity,[13],≤ 0
same,SPOT peptide array binding signal intensity,[14],83.3
same,SPOT peptide array binding signal intensity,[15],20
same,SPOT peptide array binding signal intensity,[16],≤ 0
same,SPOT peptide array binding signal intensity,[17],≤ 0
same,SPOT peptide array binding signal intensity,[18],16
same,SPOT peptide array binding signal intensity,[19],13
same,SPOT peptide array binding signal intensity,[20],220
same,SPOT peptide array binding signal intensity,[21],≤ 0
same,SPOT peptide array binding signal intensity,[22],53
same,SPOT peptide array binding signal intensity,[23],27.5
same,SPOT peptide array binding signal intensity,[24],8
same,SPOT peptide array binding signal intensity,[25],24
same,SPOT peptide array binding signal intensity,[26],4
same,SPOT peptide array binding signal intensity,[27],9.25
same,SPOT peptide array binding signal intensity,[28],≤ 0
same,SPOT peptide array binding signal intensity,[29],6890
same,SPOT peptide array binding signal intensity,[30],0.5
same,SPOT peptide array binding signal intensity,[31],14.5
same,SPOT peptide array binding signal intensity,[32],1260
same,SPOT peptide array binding signal intensity,[33],8.5
same,SPOT peptide array binding signal intensity,[34],27
same,SPOT peptide array binding signal intensity,[35],14
same,SPOT peptide array binding signal intensity,[36],1.5
same,SPOT peptide array binding signal intensity,[37],6.5
same,SPOT peptide array binding signal intensity,[38],3.75
same,SPOT peptide array binding signal intensity,[39],0.5
same,SPOT peptide array binding signal intensity,[40],≤ 0
same,SPOT peptide array binding signal intensity,[41],8
same,SPOT peptide array binding signal intensity,[42],2
same,SPOT peptide array binding signal intensity,[43],≤ 0
same,SPOT peptide array binding signal intensity,[44],178
same,SPOT peptide array binding signal intensity,[45],25
same,SPOT peptide array binding signal intensity,[46],85.5
same,SPOT peptide array binding signal intensity,[47],38.5
same,SPOT peptide array binding signal intensity,[48],5130
same,SPOT peptide array binding signal intensity,[49],3050
same,SPOT peptide array binding signal intensity,[50],≤ 0
same,SPOT peptide array binding signal intensity,[51],≤ 0
same,SPOT peptide array binding signal intensity,[52],≤ 0
same,SPOT peptide array binding signal intensity,[53],2500
same,SPOT peptide array binding signal intensity,[54],2720
same,SPOT peptide array binding signal intensity,[55],300
same,SPOT peptide array binding signal intensity,[56],3.5
same,SPOT peptide array binding signal intensity,[57],≤ 0
same,SPOT peptide array binding signal intensity,[58],25
same,SPOT peptide array binding signal intensity,[59],5.25
same,SPOT peptide array binding signal intensity,[60],275
same,SPOT peptide array binding signal intensity,[61],1
same,SPOT peptide array binding signal intensity,[62],15.5
same,SPOT peptide array binding signal intensity,[63],11.2
same,SPOT peptide array binding signal intensity,[64],258
same,SPOT peptide array binding signal intensity,[65],865
same,SPOT peptide array binding signal intensity,[66],77.5
same,SPOT peptide array binding signal intensity,[67],3.5
same,SPOT peptide array binding signal intensity,[68],6040
same,SPOT peptide array binding signal intensity,[69],≤ 0
same,SPOT peptide array binding signal intensity,[70],1
same,SPOT peptide array binding signal intensity,[71],5
same,SPOT peptide array binding signal intensity,[72],2610
same,SPOT peptide array binding signal intensity,[73],3.5
same,SPOT peptide array binding signal intensity,[74],≤ 0
QQEQNTPPLPPKPKS,SPOT peptide array binding signal intensity,[31],≤ 0
same,SPOT peptide array binding signal intensity,[32],≤ 0
same,SPOT peptide array binding signal intensity,[33],≤ 0
same,SPOT peptide array binding signal intensity,[34],13.5
same,SPOT peptide array binding signal intensity,[35],≤ 0
same,SPOT peptide array binding signal intensity,[36],≤ 0
same,SPOT peptide array binding signal intensity,[37],5
same,SPOT peptide array binding signal intensity,[38],2.5
same,SPOT peptide array binding signal intensity,[39],≤ 0
same,SPOT peptide array binding signal intensity,[40],7
same,SPOT peptide array binding signal intensity,[41],3
same,SPOT peptide array binding signal intensity,[42],1
same,SPOT peptide array binding signal intensity,[43],≤ 0
same,SPOT peptide array binding signal intensity,[44],109
same,SPOT peptide array binding signal intensity,[45],≤ 0
same,SPOT peptide array binding signal intensity,[46],223
same,SPOT peptide array binding signal intensity,[47],≤ 0
same,SPOT peptide array binding signal intensity,[48],3310
same,SPOT peptide array binding signal intensity,[49],67
same,SPOT peptide array binding signal intensity,[50],≤ 0
same,SPOT peptide array binding signal intensity,[51],≤ 0
same,SPOT peptide array binding signal intensity,[52],≤ 0
same,SPOT peptide array binding signal intensity,[53],680
same,SPOT peptide array binding signal intensity,[54],58.3
same,SPOT peptide array binding signal intensity,[55],152
same,SPOT peptide array binding signal intensity,[56],≤ 0
same,SPOT peptide array binding signal intensity,[57],≤ 0
same,SPOT peptide array binding signal intensity,[58],23.5
same,SPOT peptide array binding signal intensity,[59],0.5
same,SPOT peptide array binding signal intensity,[60],336
same,SPOT peptide array binding signal intensity,[61],≤ 0
same,SPOT peptide array binding signal intensity,[62],1.5
same,SPOT peptide array binding signal intensity,[63],≤ 0
same,SPOT peptide array binding signal intensity,[64],12.2
same,SPOT peptide array binding signal intensity,[65],16
same,SPOT peptide array binding signal intensity,[66],28.2
same,SPOT peptide array binding signal intensity,[67],585
same,SPOT peptide array binding signal intensity,[68],1340
same,SPOT peptide array binding signal intensity,[69],≤ 0
same,SPOT peptide array binding signal intensity,[70],≤ 0
same,SPOT peptide array binding signal intensity,[71],≤ 0
same,SPOT peptide array binding signal intensity,[72],462
same,SPOT peptide array binding signal intensity,[73],≤ 0
same,SPOT peptide array binding signal intensity,[74],≤ 0
